# Measurements published in PubChem BioAssay (NCATS).
# Where “and” joins values, the source holds several entries; their conditions need not be identical. Equal entries are not always repeated. Results filed as inconclusive are left out. A call without a number means that no potency is given here. Calls of active or inactive are those of the source. Unless noted, the call rests on the fitted dose curve.
# Columns and labels:
# [1] = Cell Viability - NIH 3T3 (AID 541; active means well fitted curve in the direction sought with a large enough effect; an effect the other way counts as inactive or inconclusive;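 further: cells exposed to compound for 40 hours; nearly all actives have a fitted effect of over 25% in size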; further: potency means the concentration at half of the fitted maximal effect); settings: NIH 3T3 cell viability, qHTS; activity change, negative = cytotoxicity: at 92.2 µM (top of the series)
# In short: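 AC50 values reflect concentration-dependent loss of intracellular ATP in NIH 3T3 cells after 40 hr treatment in complete culture medium, quantified by luciferase-based luminescence.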
# [2] = Cell Viability - SH-SY5Y (AID 544; active means well fitted curve in the direction sought with a large enough effect; an effect the other way counts as inactive or inconclusive;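 further: cells exposed to compound for 40 hours; nearly all actives have a fitted effect of over 55% in size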); settings: SH-SY5Y neuroblastoma cell viability; viability change, negative = cytotoxic: at 92.2 µM (top of the series)
# In short: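 Cytotoxicity is scored as a concentration-dependent fall in intracellular ATP in human SH-SY5Y cells treated 40 hr in complete culture medium. Potency is expressed as AC50 from a Hill equation fit.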
# [3] = Cellular Toxicity (caspase-3) Jurkat (AID 655; active means well fitted curve in the direction sought with a large enough effect; an effect the other way counts as inactive or inconclusive;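 further: cells exposed to compound for 16 h at 37 °C before reading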); settings: Jurkat caspase-3 activation, luminescence; caspase-3 activation: at 92.2 µM (top of the series), DMSO = 0%, tamoxifen = 100%
# In short: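 Jurkat cells (5000/well) in complete medium exposed 16 h at 37 C; caspase-3/7 activity read by Caspase-Glo luminescence after 20 min at room temperature. Normalized to DMSO and 100 uM tamoxifen; AC50 from Hill fits.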
# [4] = Cell Viability - LYMP2-005 (AID 967; active means well fitted curve in the direction sought with a large enough effect; an effect the other way counts as inactive or inconclusive)
# In short: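 Human lymphoblastoid LYMP2-005 cells, 2,500 per well in complete medium, rested 5 h at 37C then compound-treated 24 h at 37C. Intracellular ATP read by CellTiter-Glo luminescence after 30 min at room temperature; AC50 from Hill-equation fits of concentration-response data.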
# [5] = molecular target: Estrogen receptor (Homo sapiens) (UniProt P03372); assay: qHTS assay for small molecule antagonists of estrogen receptor alpha signaling (AID 588513; active means well fitted curve in the direction sought with a large enough effect in the signal ratio, with a control signal flat, not every such curve was filed as active; the % refers to the signal ratio)
# Estrogen receptor (Homo sapiens), sequence (P03372 whole entry, looked up): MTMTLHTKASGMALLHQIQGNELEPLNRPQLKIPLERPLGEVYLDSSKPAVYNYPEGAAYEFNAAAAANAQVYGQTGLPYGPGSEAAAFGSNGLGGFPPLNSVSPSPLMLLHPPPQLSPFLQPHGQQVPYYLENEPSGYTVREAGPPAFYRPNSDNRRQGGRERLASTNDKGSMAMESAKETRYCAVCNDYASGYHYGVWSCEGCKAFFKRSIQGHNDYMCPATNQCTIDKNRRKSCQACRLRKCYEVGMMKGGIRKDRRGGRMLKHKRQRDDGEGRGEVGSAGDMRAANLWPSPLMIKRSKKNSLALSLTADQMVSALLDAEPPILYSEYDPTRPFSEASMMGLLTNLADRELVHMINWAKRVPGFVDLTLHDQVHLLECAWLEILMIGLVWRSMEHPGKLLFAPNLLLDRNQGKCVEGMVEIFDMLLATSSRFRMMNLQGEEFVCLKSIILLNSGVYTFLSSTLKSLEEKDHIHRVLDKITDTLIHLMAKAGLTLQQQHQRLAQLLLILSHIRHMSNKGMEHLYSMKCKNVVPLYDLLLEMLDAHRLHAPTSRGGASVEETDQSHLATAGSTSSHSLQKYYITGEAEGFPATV
# In short: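 ER-alpha-UAS-bla GripTite HEK 293 cells in 2% charcoal/dextran-treated FBS medium; compounds titrated (1:2, duplicate), then stimulated with 0.5 nM 17-beta-estradiol for 18 h at 37C. CCF4 beta-lactamase fluorescence; Hill-fit IC50 and efficacy.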
# [6] = molecular target: Glucocorticoid receptor (Homo sapiens) (UniProt P04150); assay: qHTS assay for small molecule agonists of glucocorticoid receptor signaling (AID 588532; active means well fitted curve in the direction sought with a large enough effect in the signal ratio, with a control signal flat; the % refers to the signal ratio); settings: HeLa MMTV-bla, beta-lactamase ratio, agonist, 18 h; stronger effect = higher value; percent of dexamethasone control, DMSO zero
# Glucocorticoid receptor (Homo sapiens), sequence (P04150 whole entry, looked up): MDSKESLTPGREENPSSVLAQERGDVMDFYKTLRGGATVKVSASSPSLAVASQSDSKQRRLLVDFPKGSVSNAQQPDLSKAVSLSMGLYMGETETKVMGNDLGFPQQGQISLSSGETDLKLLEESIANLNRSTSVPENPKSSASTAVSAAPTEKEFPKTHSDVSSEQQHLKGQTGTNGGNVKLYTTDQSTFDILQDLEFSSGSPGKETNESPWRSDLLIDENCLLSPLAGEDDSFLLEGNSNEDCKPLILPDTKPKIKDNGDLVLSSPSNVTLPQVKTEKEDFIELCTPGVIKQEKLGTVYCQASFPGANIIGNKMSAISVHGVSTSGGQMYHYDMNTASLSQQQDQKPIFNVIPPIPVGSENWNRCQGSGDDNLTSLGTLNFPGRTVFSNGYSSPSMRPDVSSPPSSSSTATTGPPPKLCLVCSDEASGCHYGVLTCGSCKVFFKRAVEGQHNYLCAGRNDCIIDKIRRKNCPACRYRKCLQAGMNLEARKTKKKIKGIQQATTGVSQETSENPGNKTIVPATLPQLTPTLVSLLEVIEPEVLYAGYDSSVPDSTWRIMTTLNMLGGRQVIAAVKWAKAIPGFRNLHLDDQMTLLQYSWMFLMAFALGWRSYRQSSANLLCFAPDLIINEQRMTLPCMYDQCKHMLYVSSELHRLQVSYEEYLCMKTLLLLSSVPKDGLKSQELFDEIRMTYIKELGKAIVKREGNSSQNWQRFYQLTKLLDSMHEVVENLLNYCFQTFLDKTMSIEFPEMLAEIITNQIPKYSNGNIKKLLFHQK
# In short: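 Cells were plated and rested 3-5 h at 37 C, compounds were added in titration and incubated 18 h, then CCF4 substrate was loaded for 2 h at RT before reading blue/green fluorescence. EC50 came from Hill-equation fitting.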
# [7] = molecular target: Glucocorticoid receptor (Homo sapiens) (UniProt P04150); assay: qHTS assay for small molecule antagonists of glucocorticoid receptor signaling (AID 588533; active means well fitted inhibition curve with a large enough effect in the signal ratio, with a control signal flat, not every such curve was filed as active; the % refers to the signal ratio;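 further: cells stimulated with 2 nM dexamethasone as agonist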)
# In short: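 Antagonist-mode qHTS: compound titrations added to GRE-bla HeLa cells, then dexamethasone 2 nM final; 18 h, 37 C. CCF4 FRET fluorescence normalized to dexamethasone and DMSO; IC50 from Hill fit.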
# [8] = molecular target: Peroxisome proliferator-activated receptor delta (Homo sapiens) (UniProt Q03181); assay: qHTS assay for small molecule agonists of peroxisome proliferator-activated receptor delta signaling (AID 588534)
# Peroxisome proliferator-activated receptor delta (Homo sapiens), sequence (Q03181 whole entry, looked up): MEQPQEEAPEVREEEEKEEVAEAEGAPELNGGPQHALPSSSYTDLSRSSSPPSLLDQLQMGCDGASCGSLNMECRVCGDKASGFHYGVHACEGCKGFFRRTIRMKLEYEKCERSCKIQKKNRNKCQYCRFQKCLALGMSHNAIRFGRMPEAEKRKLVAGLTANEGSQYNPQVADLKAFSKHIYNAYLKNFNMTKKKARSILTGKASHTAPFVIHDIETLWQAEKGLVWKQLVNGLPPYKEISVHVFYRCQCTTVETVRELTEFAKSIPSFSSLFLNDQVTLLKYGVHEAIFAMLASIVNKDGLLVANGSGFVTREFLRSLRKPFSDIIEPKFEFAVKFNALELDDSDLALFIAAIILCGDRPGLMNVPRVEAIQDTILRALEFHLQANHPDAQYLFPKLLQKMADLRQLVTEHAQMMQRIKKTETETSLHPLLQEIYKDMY
# In short: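 Reporter cells were plated and held 5 hrs at 37 C before compounds were added. After 18 hrs at 37 C, CCF4 dye was loaded for 2 hrs at RT and fluorescence measured.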
# [9] = qHTS assay for small molecule antagonists of peroxisome proliferator-activated receptor delta signaling (AID 588535; active means well fitted inhibition curve with a large enough effect in the signal ratio, with a control signal flat, not every such curve was filed as active; the % refers to the signal ratio;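 on max response: cells co-treated with a PPAR-delta agonist as stimulator during compound exposure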); settings: HEK293T PPARd-UAS-bla, beta-lactamase FRET ratio, 18 h; 460 nm channel
# In short: (§1)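 Cells were seeded at 4000 per well in assay medium containing 2% charcoal/dextran FBS and held 5 hrs at 37 C. Compounds were then added for 18 hrs. CCF4 substrate was applied for 2 hrs at room temperature before fluorescence reading.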
# [10] = molecular target: Peroxisome proliferator-activated receptor delta (Homo sapiens) (UniProt Q03181); assay: as above
# In short: as §1
# [11] = molecular target: Peroxisome proliferator-activated receptor gamma (Homo sapiens) (UniProt P37231); assay: qHTS assay for small molecule antagonists of peroxisome proliferator-activated receptor gamma signaling (AID 588537; active means well fitted inhibition curve with a large enough effect in the signal ratio, with a control signal flat, not every such curve was filed as active; the % refers to the signal ratio;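 further: reporter cells co-stimulated with 50 nM rosiglitazone agonist during compound treatment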)
# Peroxisome proliferator-activated receptor gamma (Homo sapiens), sequence (P37231 whole entry, looked up): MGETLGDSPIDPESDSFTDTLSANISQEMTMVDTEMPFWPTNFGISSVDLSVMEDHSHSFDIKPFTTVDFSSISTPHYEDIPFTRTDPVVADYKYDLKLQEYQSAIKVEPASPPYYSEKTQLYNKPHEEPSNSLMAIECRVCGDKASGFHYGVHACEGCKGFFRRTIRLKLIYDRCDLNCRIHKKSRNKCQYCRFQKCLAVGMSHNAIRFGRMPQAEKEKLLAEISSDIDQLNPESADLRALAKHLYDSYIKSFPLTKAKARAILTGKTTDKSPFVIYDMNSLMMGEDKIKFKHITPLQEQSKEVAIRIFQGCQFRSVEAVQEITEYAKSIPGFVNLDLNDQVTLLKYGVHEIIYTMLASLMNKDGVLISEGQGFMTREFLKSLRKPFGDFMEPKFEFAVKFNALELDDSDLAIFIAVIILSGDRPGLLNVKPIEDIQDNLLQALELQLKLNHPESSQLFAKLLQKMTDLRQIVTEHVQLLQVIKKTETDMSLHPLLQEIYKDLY
# In short: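 Step one: plate 3000 HEK293 UAS-bla cells per well in medium with 1% stripped serum and hold 6-6.5 h at 37 C. Step two: add compound and 50 nM agonist for 16 h. Step three: CCF4 loading, fluorescence read.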
# [12] = molecular target: Retinoic acid receptor RXR-alpha (Homo sapiens) (UniProt P19793); assay: qHTS assay for small molecule agonists of retinoid X receptor alpha signaling (AID 588544)
# Retinoic acid receptor RXR-alpha (Homo sapiens), sequence (P19793 whole entry, looked up): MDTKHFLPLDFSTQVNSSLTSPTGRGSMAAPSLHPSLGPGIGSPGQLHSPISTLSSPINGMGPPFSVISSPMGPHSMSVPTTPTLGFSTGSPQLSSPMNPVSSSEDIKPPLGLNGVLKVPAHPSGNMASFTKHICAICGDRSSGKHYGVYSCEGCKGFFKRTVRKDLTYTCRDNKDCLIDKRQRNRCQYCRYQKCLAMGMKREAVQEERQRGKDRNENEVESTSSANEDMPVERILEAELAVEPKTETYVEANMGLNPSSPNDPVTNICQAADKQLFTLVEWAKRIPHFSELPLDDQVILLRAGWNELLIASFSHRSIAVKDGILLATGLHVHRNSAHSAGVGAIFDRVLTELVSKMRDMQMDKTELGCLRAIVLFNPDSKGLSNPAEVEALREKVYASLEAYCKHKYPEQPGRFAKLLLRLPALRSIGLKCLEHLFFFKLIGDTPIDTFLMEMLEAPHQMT
# [13] = qHTS assay for small molecule agonists of the antioxidant response element (ARE) signaling pathway (AID 651741; active means well fitted activation curve with a large enough effect in the signal ratio; the % refers to the signal ratio; further: potency means the concentration at half of the fitted maximal effect)
# In short: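 HepG2 ARE-bla cells plated at 2,000 cells/well and incubated 5 h at 37 C/5% CO2 received 23 nL compound in DMSO. After 16 h at 37 C, LiveBLAzer B/G FRET substrate was applied for 2 h at room temperature and fluorescence read.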
# [14] = qHTS assay for small molecule activators of the p53 signaling pathway (AID 651743; active means well fitted activation curve with a large enough effect in the signal ratio, not every such curve was filed as active; the % refers to the signal ratio; further: potency means the concentration at half of the fitted maximal effect); settings: HCT-116 p53RE-bla, beta-lactamase FRET ratio, 16 h; activation: stronger effect = higher value
# In short: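 HCT-116 p53RE-bla, 4,000 cells/well; 5 h settle; cpd/DMSO 16 h, 37 C; LiveBLAzer B/G 2 h RT; fluorescence intensity.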
# [15] = qHTS assay for small molecule activators of the nuclear factor-kappa B (NF-kB) signaling pathway (AID 651749; active means well fitted activation curve with a large enough effect in the signal ratio; the % refers to the signal ratio); settings: NF-kB-bla ME-180 cells, beta-lactamase FRET ratio, 16 h; stronger effect = higher value
# In short: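 Incubation lasted 16 hr at 37C in 5% CO2 after 23 nL compound addition to ME-180 NF-kB-bla cells. Activation appears as beta-lactamase-mediated FRET loss.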
# [16] = qHTS assay for small molecule disruptors of the mitochondrial membrane potential - 1 hr assay (AID 651754); further: nearly all actives have a fitted effect of over 35% in size; further: potency means the concentration at half of the fitted maximal effect
# In short: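 Steps: seed HepG2 cells and let attach overnight; pin-transfer compound or vehicle; incubate 1 hr at 37C; add Mito-MPS dye for 30 min; read two-channel fluorescence for monomer and aggregate forms.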
# [17] = qHTS assay for small molecule disruptors of the mitochondrial membrane potential - 5 hr assay (AID 651755); further: nearly all actives have a fitted effect of over 40% in size; further: potency means the concentration at half of the fitted maximal effect
# In short: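 HepG2 cells (2,000/well), attached overnight, exposed to compound 5 hr at 37C, then Mito-MPS dye 30 min. Fluorescence read for monomers (490/535 nm) and aggregates (540/590 nm).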
# [18] = molecular target: Estrogen receptor (Homo sapiens) (UniProt P03372); assay: qHTS assay for small molecule agonists of estrogen receptor alpha signaling (AID 588514); further: nearly all actives have a fitted effect of over 70% in size
# In short: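 Reporter-gene assay. […] controls beta-lactamase in HEK 293 GripTite cells; after 18 hrs with compound, CCF4 substrate is added for 2 hrs and fluorescence is read.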
# [19] = molecular target: Bile acid receptor (Homo sapiens) (UniProt Q96RI1); assay: qHTS assay for small molecule antagonists of farnesoid X receptor signaling (AID 588526)
# Bile acid receptor (Homo sapiens), sequence (Q96RI1 whole entry, looked up): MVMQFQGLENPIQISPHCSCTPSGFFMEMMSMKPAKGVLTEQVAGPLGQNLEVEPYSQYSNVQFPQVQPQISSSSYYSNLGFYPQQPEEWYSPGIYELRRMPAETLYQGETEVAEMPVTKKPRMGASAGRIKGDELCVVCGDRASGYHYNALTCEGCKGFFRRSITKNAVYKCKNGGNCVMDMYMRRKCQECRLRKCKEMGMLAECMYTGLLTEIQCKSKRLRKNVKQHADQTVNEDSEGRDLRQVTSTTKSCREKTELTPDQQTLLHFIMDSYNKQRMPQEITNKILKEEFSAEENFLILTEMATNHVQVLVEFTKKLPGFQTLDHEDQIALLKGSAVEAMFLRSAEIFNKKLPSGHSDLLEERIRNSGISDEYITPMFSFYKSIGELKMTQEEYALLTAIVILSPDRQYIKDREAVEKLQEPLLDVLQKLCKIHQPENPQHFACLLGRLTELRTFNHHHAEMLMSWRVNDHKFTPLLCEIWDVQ
# In short: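 Antagonist mode: titrated compounds tested against chenodeoxycholic acid stimulation (normalized to 50 uM CDCA and DMSO) in GeneBLAzer HEK293T cells for 16 h. Beta-lactamase read by CCF4 fluorescence; IC50 from Hill fits.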
structure (smiles),measurement,setting,value
[C-]1=CC=CC1.[C-]1=CC=CC1.[Cl-].[Cl-].[Ti+4],"activity change, negative = cytotoxicity",[1],-86.5% (active)
same,"viability change, negative = cytotoxic",[2],-81.6% (active)
CCCCCCCCCCCOC(=O)c1ccccc1C(=O)OCCCCCCCCCCC,Potency,[1],inactive
same,caspase-3 activation,[3],2.1% (inactive)
same,Potency,[4],inactive
same,Potency,[5],inactive
same,activation,[6],3.4% (inactive)
same,outcome,[7],inactive
same,outcome,[8],inactive
same,max response,[9],-38.8%
same,outcome,[10],inactive
same,Potency,[11],inactive
same,outcome,[12],inactive
same,Potency,[13],inactive
same,activation,[14],2.34% (inactive)
same,activation,[15],-0.4% (inactive)
same,Potency,[16],inactive
same,Potency,[17],inactive
Oc1cc(Cl)c(Cl)c(Cl)c1,caspase-3 activation,[3],14.2% (inactive)
same,Potency,[4],inactive
same,activation,[6],5.15% (inactive)
same,Potency,[13],23.7 µM (active)
same,Potency,[14],44.7 µM (active)
same,activation,[15],-0.357% (inactive)
same,Potency,[17],37.6 µM (active)
c1ccc2c(c1)ccc1cc3c(ccc4ccccc43)cc12,Potency,[13],2.37 µM (active)
same,Potency,[14],39.8 µM (active)
c1ccc(P(c2ccccc2)c2ccccc2)cc1,Potency,[1],25.1 µM (active)
same,Potency,[2],inactive
same,caspase-3 activation,[3],0.655% (inactive)
same,Potency,[5],inactive
same,Potency,[18],inactive
same,activation,[6],1.22% (inactive)
same,outcome,[7],inactive
same,outcome,[8],inactive
same,max response,[9],58.2%
same,Potency,[11],inactive
same,outcome,[12],inactive
same,Potency,[13],37.6 µM (active)
same,activation,[14],-3.71% (inactive)
same,activation,[15],-0.914% (inactive)
same,Potency,[17],inactive
C=CC(=O)OCCO,Potency,[1],31.6 µM (active)
same,activation,[6],19.7% (inactive)
same,max response,[9],-1.31%
same,outcome,[10],inactive
same,outcome,[12],inactive
same,Potency,[13],37.6 µM (active)
same,activation,[14],1.07% (inactive)
same,activation,[15],0.11% (inactive)
same,Potency,[16],inactive
same,Potency,[17],inactive
CN(C)c1ccc(N=Nc2ccccc2)cc1,caspase-3 activation,[3],-9.1% (inactive)
same,outcome,[19],inactive
same,activation,[6],0.929% (inactive)
same,outcome,[8],inactive
same,max response,[9],-40.3%
same,outcome,[10],inactive
same,outcome,[12],inactive
same,Potency,[13],37.6 µM (active)
CCCN(CCC)c1c([N+](=O)[O-])cc(C(F)(F)F)cc1[N+](=O)[O-],Potency,[1],inactive
same,Potency,[2],inactive
same,caspase-3 activation,[3],2.21% (inactive)
same,Potency,[5],inactive
same,Potency,[18],inactive
same,outcome,[19],inactive
same,outcome,[8],inactive
same,max response,[9],0.867%
same,outcome,[10],inactive
same,Potency,[11],inactive
same,outcome,[12],inactive
same,activation,[15],-3.66% (inactive) and -3.44% (inactive)
same,Potency,[16],inactive
Cc1cc(C)cc(OP(=O)(Oc2cc(C)cc(C)c2)Oc2cc(C)cc(C)c2)c1,Potency,[2],inactive
same,caspase-3 activation,[3],0.111% (inactive)
same,Potency,[4],inactive
same,Potency,[5],inactive
same,activation,[6],-3.84% (inactive)
same,outcome,[7],inactive
same,Potency,[11],inactive
same,outcome,[12],inactive
same,activation,[14],-0.0195% (inactive)
same,Potency,[16],11.9 µM (active)
CC(C#N)CCC#N (stereo unspecified),Potency,[2],inactive
same,caspase-3 activation,[3],0.213% (inactive)
same,Potency,[5],inactive
same,Potency,[18],inactive
same,activation,[6],5.21% (inactive)
same,outcome,[7],inactive
same,outcome,[8],inactive
same,max response,[9],27.1%
same,Potency,[11],inactive
same,Potency,[13],inactive
same,activation,[14],-0.507% (inactive)
same,activation,[15],0.705% (inactive)
Nc1c(Br)cc([N+](=O)[O-])cc1[N+](=O)[O-],Potency,[1],inactive
same,Potency,[2],inactive
same,Potency,[4],inactive
same,Potency,[5],inactive
same,outcome,[19],inactive
same,outcome,[8],inactive
same,max response,[9],33.6%
same,outcome,[10],inactive
same,Potency,[13],37.6 µM (active)
same,activation,[14],-4.7% (inactive)
same,activation,[15],-0.945% (inactive)
same,Potency,[16],21.1 µM (active)
same,Potency,[17],26.6 µM (active)
[O-][Cl+2]([O-])O,Potency,[1],inactive
same,caspase-3 activation,[3],-0.446% (inactive)
same,Potency,[4],inactive
same,Potency,[5],inactive
same,Potency,[18],inactive
same,outcome,[12],inactive
same,Potency,[13],inactive
same,activation,[14],0.222% (inactive)
same,activation,[15],-0.919% (inactive)
same,Potency,[16],inactive
Nc1ccc([N+](=O)[O-])cc1N,caspase-3 activation,[3],17.7% (inactive)
same,Potency,[4],inactive
same,max response,[9],3.68%
same,outcome,[10],inactive
same,Potency,[11],inactive
same,outcome,[12],inactive
same,Potency,[13],3.76 µM (active) and 2.73 µM (active)
same,activation,[14],-2.47% (inactive)
